PubChem BioAssay AID1159580 (chemical genetic matrix, 2015)
Screen size: about 5,500 compounds; about 2,000 (36%) were called active. Roughly 18% stayed inconclusive and do not appear here. No stated cut-off is given here; in the data, active means normalized growth mostly below about 0.91 (no sharp cut-off); inconclusive means no clear call, values can overlap the other calls; inactive means mostly above about 0.92. This is one part of the list.

Assay: chemical genetic growth profiling, strain panel (AID 1159580);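 further: tested at 20 µM; growth read once vehicle control cultures reached saturation at 30 °C; 1 = growth at the plate median or of vehicle wells; lower values mean less growth of the strain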
Details: growth OD

Measured: normalized growth

CC1CC[C@@]2(OC1)O[C@H]1CC3C4CC[C@@H]5C[C@@H](O)CC[C@]5(C)C4CC[C@]3(C)[C@H]1[C@@H]2C (some centres not stated)
inactive: S. cerevisiae deletion strains, locus YJR066W, strain TOR1, hits give low values 0.937 | S. cerevisiae deletion strains, locus YJR075W, strain HOC1, hits give low values 1.03 | S. cerevisiae deletion strains, locus YKL009W, strain mrt4, hits give low values 0.988 | S. cerevisiae deletion strains, locus YKL068W, hits give low values 0.985 | S. cerevisiae deletion strains, locus YKL085W, strain MDH1 (second series), hits give low values 0.969 | S. cerevisiae deletion strains, locus YKL085W, strain MDH1, hits give low values 0.969 | S. cerevisiae deletion strains, locus YKL160W, strain elf1, hits give low values 1.02 | S. cerevisiae deletion strains, locus YKL190W, strain CNB1, hits give low values 1.03 | S. cerevisiae deletion strains, locus YKR001C, strain vps1, hits give low values 1.01 | S. cerevisiae deletion strains, locus YKR026C, strain gcn3, hits give low values 1.03 | S. cerevisiae deletion strains, locus YLL026W, hits give low values 1.02 | S. cerevisiae deletion strains, locus YLL041C, strain sdh2, hits give low values 1.02 | S. cerevisiae deletion strains, locus YLR027C, strain aat2, hits give low values 1.05 | S. cerevisiae deletion strains, locus YLR039C, strain RIC1, hits give low values 1.09 | S. cerevisiae deletion strains, locus YLR058C, strain SHM2, hits give low values 1.04 | S. cerevisiae deletion strains, locus YLR102C, strain apc9, hits give low values 1.01 | S. cerevisiae deletion strains, locus YLR113W, strain HOG1, hits give low values 0.996 | S. cerevisiae deletion strains, locus YLR221C, strain rsa3, hits give low values 1.03 | S. cerevisiae deletion strains, locus YLR258W, strain gsy2, hits give low values 1.03 | S. cerevisiae deletion strains, locus YLR262C, strain YPT6 (second series), hits give low values 0.987 | S. cerevisiae deletion strains, locus YLR268W, strain sec22, hits give low values 1.02 | S. cerevisiae deletion strains, locus YLR320W, strain mms22, hits give low values 1.04 | S. cerevisiae deletion strains, locus YLR330W, strain CHS5, hits give low values 1.02 | S. cerevisiae deletion strains, locus YLR342W, strain FKS1 (second series), hits give low values 1.03 | S. cerevisiae deletion strains, locus YLR342W, strain FKS1, hits give low values 1.03 | S. cerevisiae deletion strains, locus YLR370C, strain arc18, hits give low values 1.02 | S. cerevisiae deletion strains, locus YLR371W, strain rom2, hits give low values 1.01 | S. cerevisiae deletion strains, locus YLR384C, strain iki3, hits give low values 1.01 | S. cerevisiae deletion strains, locus YLR418C, strain cdc73, hits give low values 1.04 | S. cerevisiae deletion strains, locus YML016C, strain PPZ1, hits give low values 1.02 | S. cerevisiae deletion strains, locus YML032C, strain rad52, hits give low values 1.01 | S. cerevisiae deletion strains, locus YML120C, strain ndi1, hits give low values 1.04 | S. cerevisiae deletion strains, locus YML124C, strain tub3, hits give low values 0.998 | S. cerevisiae deletion strains, locus YMR058W, strain fet3, hits give low values 1.02 | S. cerevisiae deletion strains, locus YMR078C, strain ctf18, hits give low values 0.998 | S. cerevisiae deletion strains, locus YMR125W, strain sto1, hits give low values 1.04 | S. cerevisiae deletion strains, locus YMR129W, hits give low values 1.01 | S. cerevisiae deletion strains, locus YMR205C, strain PFK2, hits give low values 1.02 | S. cerevisiae deletion strains, locus YMR223W, strain ubp8, hits give low values 1 | S. cerevisiae deletion strains, locus YMR231W, strain pep5, hits give low values 1.02 | S. cerevisiae deletion strains, locus YMR307W, strain GAS1, hits give low values 1.21 | S. cerevisiae deletion strains, locus YNL067W, strain RPL9B, hits give low values 1.03 | S. cerevisiae deletion strains, locus YNL071W, strain lat1, hits give low values 1.04 | S. cerevisiae deletion strains, locus YNL183C, strain NPR1, hits give low values 0.941 | S. cerevisiae deletion strains, locus YNL209W, strain ssb2, hits give low values 1.01 | S. cerevisiae deletion strains, locus YNL233W, strain BNI4, hits give low values 1.07 | S. cerevisiae deletion strains, locus YNL248C, strain rpa49, hits give low values 1.02 | S. cerevisiae deletion strains, locus YNL250W, strain rad50, hits give low values 1.05 | S. cerevisiae deletion strains, locus YNL271C, strain bni1, hits give low values 1 | S. cerevisiae deletion strains, locus YNL298W, strain CLA4, hits give low values 1.05 | S. cerevisiae deletion strains, locus YNL307C, strain MCK1, hits give low values 1 | S. cerevisiae deletion strains, locus YNL322C, strain KRE1 (second series), hits give low values 1.05 | S. cerevisiae deletion strains, locus YNL322C, strain KRE1, hits give low values 1.02 | S. cerevisiae deletion strains, locus YNR049C, strain mso1, hits give low values 1.02 | S. cerevisiae deletion strains, locus YNR052C, strain pop2, hits give low values 0.995 | S. cerevisiae deletion strains, locus YOL012C, strain htz1 1.12 | S. cerevisiae deletion strains, locus YOL147C, strain pex11, hits give low values 1.03 | S. cerevisiae deletion strains, locus YOR001W, strain rrp6, hits give low values 1.05 | S. cerevisiae deletion strains, locus YOR061W, strain CKA2, hits give low values 1.02 | S. cerevisiae deletion strains, locus YOR069W, strain VPS5, hits give low values 1.02 | S. cerevisiae deletion strains, locus YOR070C, strain gyp1, hits give low values 1.01 | S. cerevisiae deletion strains, locus YOR080W, strain dia2, hits give low values 1.02 | S. cerevisiae deletion strains, locus YOR083W, strain WHI5, hits give low values 1.02 | S. cerevisiae deletion strains, locus YOR106W, strain vam3, hits give low values 1.04 | S. cerevisiae deletion strains, locus YOR136W, strain idh2, hits give low values 1.01 | S. cerevisiae deletion strains, locus YOR144C, strain elg1, hits give low values 1 | S. cerevisiae deletion strains, locus YOR184W, strain ser1, hits give low values 1 | S. cerevisiae deletion strains, locus YOR231W, strain MKK1, hits give low values 0.99 | S. cerevisiae deletion strains, locus YOR265W, strain rbl2, hits give low values 1.01 | S. cerevisiae deletion strains, locus YOR270C, strain vph1, hits give low values 1.14 | S. cerevisiae deletion strains, locus YOR290C, strain snf2, hits give low values 1.1 | S. cerevisiae deletion strains, locus YOR316C, strain cot1, hits give low values 0.992 | S. cerevisiae deletion strains, locus YPL051W, strain arl3, hits give low values 1.02 | S. cerevisiae deletion strains, locus YPL078C, strain atp4, hits give low values 1.05 | S. cerevisiae deletion strains, locus YPL106C, strain sse1, hits give low values 1.02 | S. cerevisiae deletion strains, locus YPL240C, strain hsp82, hits give low values 1.02 | S. cerevisiae deletion strains, locus YPL241C, strain CIN2, hits give low values 1.03 | S. cerevisiae deletion strains, locus YPL256C, strain CLN2, hits give low values 0.984 | S. cerevisiae deletion strains, locus YPR119W, strain clb2, hits give low values 1.01 | S. cerevisiae deletion strains, locus YPR141C, strain kar3, hits give low values 1 | S. cerevisiae deletion strains, locus YPR163C, strain tif3, hits give low values 1.01 | S. cerevisiae deletion strains, locus YPR167C, strain met16, hits give low values 1.02 | S. cerevisiae deletion strains, strain wtn01, hits give low values 1.01 | S. cerevisiae strains, strain wild type, hits give low values 1.05
active: S. cerevisiae deletion strains, locus YKR091W, strain srl3, hits give low values 1.11 [resistant] | S. cerevisiae deletion strains, locus YLL001W, strain dnm1, hits give low values 1.18 [resistant] | S. cerevisiae deletion strains, locus YLR357W, strain rsc2, hits give low values 1.45 [resistant]
